A short description of experiment [1]: BSK_hDFCGF_SRB: Viability Assessment in the BioMAP Diversity Plus: hDFCGF Assay (AID 2283061).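 Note: cells exposed to compound for 24 h before the read.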 Conditions: primary human foreskin fibroblasts. The method, boiled down: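 Primary human foreskin fibroblasts; 24 h post-dose; fixed 10% TCA, stained 0.1% SRB, A560 read; total protein as overt cytotoxicity measure; curves fit bidirectionally vs DMSO control.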
Read-out in experiment [2]: Monokine induced gamma interferon (MIG), CXCL9 (gene 4283)
The experiment in a line: BSK_hDFCGF_MIG: BioMAP Diversity Plus: hDFCGF Assay for Monokine induced gamma interferon (MIG) Biomarker Activity (AID 2283063). The settings on record: primary human foreskin fibroblasts; actives raise or lower the signal. The method, boiled down: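 Fibroblasts (human foreskin, primary) dosed, 24 h, MIG by ELISA; fit bidirectional vs DMSO.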

Read-out in experiment [3]: Matrix Metallopeptidase 1 (MMP1), MMP1 (gene 4312)
Put plainly: BSK_hDFCGF_MMP1: BioMAP Diversity Plus: hDFCGF Assay for Matrix Metallopeptidase 1 (MMP1) Biomarker Activity (AID 2283064). The settings on record: primary human foreskin fibroblasts; actives raise or lower the signal. The method, boiled down:
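ELISA read-out of MMP1 from human foreskin fibroblasts (primary skin cells), 24 h post-dose. Gain or loss of signal was fitted bidirectionally versus DMSO negative control; cytotoxicity was checked by SRB in parallel cultures.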

Read-out in experiment [4]: Plasminogen activator inhibitor-1 (PAI1), SERPINE1 (gene 5054)
Put plainly: BSK_hDFCGF_PAI1: BioMAP Diversity Plus: hDFCGF Assay for Plasminogen activator inhibitor-1 (PAI1) Biomarker Activity (AID 2283066). Conditions: primary human foreskin fibroblasts; actives raise or lower the signal. In a few lines:
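Human skin fibroblast cultures receive chemical for 24 h before PAI-1 is measured by ELISA; signal changes are fitted bidirectionally against DMSO-treated wells.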

Read-out in experiment [5]: Interferon-gamma inducible Protein 10 (IP10), CXCL10 (gene 3627)
Put plainly: BSK_KF3CT_IP10: BioMAP Diversity Plus: KF3CT Assay for Interferon-gamma inducible Protein 10 (IP10) Biomarker Activity (AID 2283068). The settings on record: primary human keratinocytes with fibroblasts; actives raise or lower the signal. The method, boiled down:
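ELISA read-out of IP-10 after 24 h chemical dosing of human skin primary co-culture (keratinocytes, foreskin fibroblasts). Gain or loss of signal relative to DMSO, bidirectional curve fit.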

Experiment [6] in a line: BSK_KF3CT_SRB: Viability Assessment in the BioMAP Diversity Plus: KF3CT Assay (AID 2283069).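 Note: total protein by sulforhodamine B staining as a cytotoxicity measure.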 The settings on record: primary human keratinocytes with fibroblasts. The method, boiled down: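 SRB read-out at 560 nm (0.1% stain, TCA-fixed cells) gauges overt cytotoxicity in a human skin keratinocyte–fibroblast co-culture 24 h post-dosing. Signal change was fitted bidirectionally relative to DMSO control.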

Read-out in experiment [7]: Interleukin-1 alpha (IL1a), IL1A (gene 3552)
Put plainly: BSK_KF3CT_IL1a: BioMAP Diversity Plus: KF3CT Assay for Interleukin-1 alpha (IL1a) Biomarker Activity (AID 2283070). Conditions: primary human keratinocytes with fibroblasts; actives raise or lower the signal. In a few lines:
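Primary skin co-culture (keratinocytes, foreskin fibroblasts), 24 h exposure; ELISA for IL-1a; bidirectional curve fit vs DMSO.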

Read-out in experiment [8]: TIMP metallopeptidase inhibitor 2 (TIMP2), TIMP2 (gene 7077)
The experiment in a line: BSK_KF3CT_TIMP2: BioMAP Diversity Plus: KF3CT Assay for TIMP metallopeptidase inhibitor 2 (TIMP2) Biomarker Activity (AID 2283071). Conditions: primary human keratinocytes with fibroblasts; actives raise or lower the signal. The method, boiled down: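 Measurements come from ELISA detection of TIMP-2 at 24 hours in a dosed human keratinocyte and foreskin fibroblast co-culture. DMSO serves as negative control and baseline.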

Read-out in experiment [9]: C-C motif chemokine 2 (Homo sapiens) (UniProt P13500)
Put plainly: BSK_KF3CT_MCP1: BioMAP Diversity Plus: KF3CT Assay for Monocyte Chemoattractant Protein 1 (MCP1/CCL2) Biomarker Activity (AID 2283073). Conditions: primary human keratinocytes with fibroblasts; actives raise or lower the signal. The method, boiled down:
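KF3CT skin co-culture (keratinocytes/foreskin fibroblasts), 24 h post-dose; MCP-1 by ELISA; gain/loss of signal fit bidirectionally vs DMSO baseline.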

Read-out in experiment [10]: Matrix Metallopeptidase 9 (MMP9), MMP9 (gene 4318)
Put plainly: BSK_KF3CT_MMP9: BioMAP Diversity Plus: KF3CT Assay for Matrix Metallopeptidase 9 (MMP9) Biomarker Activity (AID 2283074).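 For AC50: MMP9 protein level quantified by ELISA in the co-culture.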 Conditions: primary human keratinocytes with fibroblasts; actives raise or lower the signal. In a few lines: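 ELISA read-out of MMP-9 at 24 h post-dosing in a co-culture of human skin keratinocytes and foreskin fibroblasts. Gain or loss of signal was fitted in both directions against DMSO.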

Read-out in experiment [11]: urokinase plasminogen activator (uPA), PLAU (gene 5328)
Put plainly: BSK_KF3CT_uPA: BioMAP Diversity Plus: KF3CT Assay for urokinase plasminogen activator (uPA) Biomarker Activity (AID 2283075). The settings on record: primary human keratinocytes with fibroblasts; actives raise or lower the signal. The method, boiled down: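 Skin co-culture (keratinocytes + foreskin fibroblasts), human primary; 24 h post-dose; uPA by ELISA; gain/loss fit vs DMSO baseline.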

Experiment [12] is described as follows: BSK_LPS_SRB: Viability Assessment in the BioMAP Diversity Plus: LPS Assay (AID 2283079).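 Note: total protein by sulforhodamine B absorbance as a cytotoxicity measure; measured one day after compound addition.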 The settings on record: primary human HUVEC with PBMC. In a few lines: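 HUVEC + PBMC co-culture, LPS-stimulated; compound 24 h. 10% TCA fix, 0.1% SRB stain, A560. Bidirectional fit vs DMSO.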
Read-out in experiment [13]: Vascular cell adhesion molecule 1 (VCAM1), VCAM1 (gene 7412)
Put plainly: BSK_LPS_VCAM1: BioMAP Diversity Plus: LPS Assay for Vascular cell adhesion molecule 1 (VCAM1) Biomarker Activity (AID 2283086). The settings on record: primary human HUVEC with PBMC; actives raise or lower the signal. The method, boiled down:
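Measured by ELISA: VCAM-1 in LPS-activated HUVEC/PBMC co-cultures 24 h after treatment. Values reflect bidirectional fitting with DMSO as baseline.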

Read-out in experiment [14]: CD38, CD38 (gene 952)
The experiment in a line: BSK_SAg_CD38: BioMAP Diversity Plus: SAg Assay for CD38 Biomarker Activity (AID 2283087). Conditions: primary human HUVEC with PBMC; actives raise or lower the signal. In a few lines: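 Measures CD38 on a human endothelial/PBMC co-culture driven by SEB and TSST-1, 24 h after compound exposure, using ELISA with fluorescence detection; DMSO defines baseline for bidirectional curve fitting.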

Read-out in experiment [15]: Monocyte Chemoattractant Protein-1 (MCP1), CCL2 (gene 6347)
The experiment in a line: BSK_SAg_MCP1: BioMAP Diversity Plus: SAg Assay for Monocyte Chemoattractant Protein-1 (MCP1) Biomarker Activity (AID 2283090). Conditions: primary human HUVEC with PBMC; actives raise or lower the signal. In a few lines: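 Values derive from bidirectional fitting of ELISA-measured MCP1 against DMSO controls. Readings were taken 24 h after dosing human vascular endothelial cells co-cultured with peripheral blood mononuclear cells under superantigen stimulation.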

Read-out in experiment [16]: E-selectin (Homo sapiens) (UniProt P16581)
Put plainly: BSK_SAg_Eselectin: BioMAP Diversity Plus: SAg Assay for Eselectin Biomarker Activity (AID 2283091). Conditions: primary human HUVEC with PBMC; actives raise or lower the signal. The method, boiled down: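 E-selectin ELISA readout at 24 h post-dosing in human umbilical vein endothelial cell/PBMC co-culture; gain or loss of signal fitted relative to DMSO baseline.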

Read-out in experiment [17]: Monokine induced gamma interferon (MIG), CXCL9 (gene 4283)
The experiment in a line: BSK_SAg_MIG: BioMAP Diversity Plus: SAg Assay for Monokine induced gamma interferon (MIG) Biomarker Activity (AID 2283092). Conditions: primary human HUVEC with PBMC; actives raise or lower the signal. In a few lines:
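Endothelial cells and PBMC were co-cultured, exposed to test chemicals, and sampled 24 h later. MIG was measured by ELISA, and responses were fitted in both directions relative to DMSO.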

Read-out in experiment [18]: Interleukin-8 (IL8), CXCL8 (gene 3576)
Put plainly: BSK_SAg_IL8: BioMAP Diversity Plus: SAg Assay for Interleukin-8 (IL8) Biomarker Activity (AID 2283094). The settings on record: primary human HUVEC with PBMC; actives raise or lower the signal. In a few lines: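 Primary human endothelial cells with PBMC, exposed 24 h; IL-8 determined by ELISA, analysed bidirectionally relative to DMSO.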

Experiment [19] in a line: BSK_SAg_SRB: Viability Assessment in the BioMAP Diversity Plus: SAg Assay (AID 2283096).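 Note: cells read one day after compound addition; hits may be either gain or loss of signal compared with DMSO.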 Conditions: primary human HUVEC with PBMC. The method, boiled down:
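Compounds were added to a human vascular co-culture of umbilical vein endothelium and PBMC. After 24 h, parallel cultures were fixed with 10% TCA, stained with 0.1% sulforhodamine B and read at 560 nm. Gain or loss of signal was fitted relative to DMSO.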

Read-out in experiment [20]: Interferon-inducible T-cell alpha chemoattractant (ITAC), CXCL11 (gene 6373)
Put plainly: BSK_hDFCGF_ITAC: BioMAP Diversity Plus: hDFCGF Assay for Interferon-inducible T-cell alpha chemoattractant (ITAC) Biomarker Activity (AID 2284251). The settings on record: primary human foreskin fibroblasts. The method, boiled down:
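Measured by ELISA, the chemokine level serves as the endpoint in human skin fibroblast primary cultures 24 h after compound addition. Increases relative to DMSO-treated wells define activity.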

These results are taken from PubChem BioAssay (EPA / NIEHS).

Values joined by “and” are separate entries in the source; they are usually repeats but may differ in a detail not shown here. Identical values can stand only once. Active and inactive are the calls of the source. Rule for the calls: active = hit-call score of the fitted dose curve at least 0.9, where 1 is the maximum; inactive = score below 0.9.

Sequence of E-selectin (Homo sapiens) (P16581 whole entry, looked up): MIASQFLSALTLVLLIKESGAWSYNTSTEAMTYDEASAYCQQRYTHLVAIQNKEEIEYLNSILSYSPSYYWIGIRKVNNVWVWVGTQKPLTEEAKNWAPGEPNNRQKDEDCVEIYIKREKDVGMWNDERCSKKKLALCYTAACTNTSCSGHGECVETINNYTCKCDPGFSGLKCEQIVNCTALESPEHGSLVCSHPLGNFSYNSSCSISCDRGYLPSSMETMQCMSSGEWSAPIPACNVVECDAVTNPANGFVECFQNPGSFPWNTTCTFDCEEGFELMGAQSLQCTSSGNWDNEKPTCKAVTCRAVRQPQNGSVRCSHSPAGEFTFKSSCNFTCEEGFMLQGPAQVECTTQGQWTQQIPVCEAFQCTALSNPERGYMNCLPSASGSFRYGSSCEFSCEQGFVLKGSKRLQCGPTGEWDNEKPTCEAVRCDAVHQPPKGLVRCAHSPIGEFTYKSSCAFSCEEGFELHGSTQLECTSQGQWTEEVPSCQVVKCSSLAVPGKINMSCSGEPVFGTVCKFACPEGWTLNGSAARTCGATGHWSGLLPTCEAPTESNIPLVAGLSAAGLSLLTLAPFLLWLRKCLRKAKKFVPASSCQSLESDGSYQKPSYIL

Consider `OC(C(F)(F)F)(C(F)(F)F)C(O)(C(F)(F)F)C(F)(F)F`, for which the outcome in experiment [1], in experiment [3] and in experiment [11] was inactive. Moreover, the half-maximal activity concentration (AC50) in [2] was 30 µM (active); in experiment [4], 33.1 µM (active) and 33.8 µM (active); in experiment [5], 48.7 µM (active) and 47.2 µM (active); in experiment [6] it was 46.9 µM (active) and 58.2 µM (active); in experiment [7], 52.7 µM (active) and 54 µM (active); in experiment [8] it was 50.7 µM (active) and 51.8 µM (active). For the same molecule, the AC50 was 7.89 µM (active) and 7.97 µM (active) in experiment [9]; 43 µM (active) and 46.1 µM (active) in experiment [10]; 30.3 µM (active) and 24.3 µM (active) in experiment [12]; 21.9 µM (active) and 28.8 µM (active) in experiment [13]; 34.1 µM (active) and 21.9 µM (active) in experiment [14]; 43.3 µM (active) and 40.8 µM (active) in experiment [15]. Further, the AC50 in experiment [16] is 23.3 µM (active) and 22.9 µM (active); in experiment [17], 50.6 µM (active) and 49.6 µM (active); in experiment [18], 30 µM (active) and 21.4 µM (active); in [19], 26.9 µM (active) and 26.8 µM (active); in experiment [20], 21.2 µM (active) and 20.9 µM (active).

As for `CCC[Si](OC(C)=O)(OC(C)=O)OC(C)=O`, the outcome in experiment [1], in [2], in [3], in [4], in [5] and in experiment [6] was inactive. Moreover, the result in experiment [7], in [8], in experiment [9], in experiment [10], in experiment [11] and in [12] was inactive. Further, the result in [13], in [14], in [15], in experiment [16], in [17] and in experiment [18] was inactive. Further, the outcome in [19] and in [20] was inactive.

Usually AC50 stands for the concentration at which the activity in the assay is half-maximal.
